# In publication PMC7862700, “An all-to-all approach to the identification of sequence-specific readers for epigenetic DNA modifications on cytosine”:
# Key:
# Assay in all cases: DAPPL (digital affinity profiling via proximity ligation, sequencing); 10 mM Tris-HCl pH 7.5, 50 mM NaCl, 1 mM DTT, 4% glycerol, room temperature, 30 min; GST-TFs on glutathione beads, 16-mer random dsDNA library, 0.1% formaldehyde crosslink after washing; high values mean tight binding
# FEV = biological target: T1, FEV (Homo sapiens, UniProt Q99581 1-238); conditions: protein: recombinant; tags: N-terminal GST; dsDNA, one strand shown
# T1 sequence: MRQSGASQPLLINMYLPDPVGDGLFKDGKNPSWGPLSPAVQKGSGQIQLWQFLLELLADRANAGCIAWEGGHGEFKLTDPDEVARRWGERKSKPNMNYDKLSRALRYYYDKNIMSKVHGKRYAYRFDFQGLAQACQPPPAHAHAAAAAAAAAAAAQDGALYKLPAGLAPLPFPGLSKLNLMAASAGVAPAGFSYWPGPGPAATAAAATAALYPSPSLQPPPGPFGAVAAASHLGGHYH
# Procedure, shortened: (§1)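 Human transcription factors fused to GST were expressed in yeast, captured on glutathione beads, given DNA barcodes and pooled with a GST-only negative control. Pools were incubated with 200 nmole of a 16-mer random double-stranded DNA library in Tris/NaCl/DTT/glycerol buffer at room temperature for 30 min. They were then washed, crosslinked with 0.1% formaldehyde, proximity-ligated (BsaI/T4 ligase, 1 h, 37 °C), PCR-amplified and sequenced on an Illumina NextSeq500. Binding signal is each 6-mer's read frequency for a factor divided by its frequency for the GST control.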
# ETV5 = ETV5 (Homo sapiens, UniProt P41161 1-510); conditions: protein: recombinant; tags: N-terminal GST; dsDNA, one strand shown
# Procedure, shortened: as §1
# HSF1 = HSF1 (Homo sapiens, UniProt Q00613 1-529); conditions: protein: recombinant; tags: N-terminal GST; chain copies: 3; dsDNA, one strand shown
# Procedure, shortened: as §1
# SPIC = biological target: T2, SPIC (Homo sapiens, UniProt Q8N5J4 1-248); conditions: protein: recombinant; tags: N-terminal GST; dsDNA, one strand shown
# T2 sequence: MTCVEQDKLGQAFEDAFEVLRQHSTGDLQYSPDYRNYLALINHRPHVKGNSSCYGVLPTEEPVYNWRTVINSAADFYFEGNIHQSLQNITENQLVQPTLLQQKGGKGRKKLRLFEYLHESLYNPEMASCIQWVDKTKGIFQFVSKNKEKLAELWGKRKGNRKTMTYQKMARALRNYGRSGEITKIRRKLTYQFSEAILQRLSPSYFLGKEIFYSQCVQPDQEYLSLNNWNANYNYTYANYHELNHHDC
# Procedure, shortened: as §1
# ELF4 = ELF4 (Homo sapiens, UniProt Q99607 1-663); conditions: protein: recombinant; tags: N-terminal GST; dsDNA, one strand shown
# Procedure, shortened: as §1
# ELK4 = biological target: T3, ELK4 (Homo sapiens, UniProt P28324-2 1-405); conditions: protein: recombinant; tags: N-terminal GST; dsDNA, one strand shown
# T3 sequence: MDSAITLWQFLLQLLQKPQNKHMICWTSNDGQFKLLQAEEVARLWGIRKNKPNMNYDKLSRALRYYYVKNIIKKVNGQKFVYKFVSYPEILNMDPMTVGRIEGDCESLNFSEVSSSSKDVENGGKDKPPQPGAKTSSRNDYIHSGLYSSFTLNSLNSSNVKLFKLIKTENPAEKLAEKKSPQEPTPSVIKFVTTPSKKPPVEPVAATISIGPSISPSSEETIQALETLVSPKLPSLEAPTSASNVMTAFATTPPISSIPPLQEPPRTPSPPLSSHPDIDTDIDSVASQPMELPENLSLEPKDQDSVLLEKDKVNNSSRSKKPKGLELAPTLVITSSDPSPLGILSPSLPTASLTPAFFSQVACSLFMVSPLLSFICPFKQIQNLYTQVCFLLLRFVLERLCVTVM
# Procedure, shortened: as §1
# ETV2 = biological target: T4, ETV2 (Homo sapiens, UniProt O00321 1-342); conditions: protein: recombinant; tags: N-terminal GST; dsDNA, one strand shown
# T4 sequence: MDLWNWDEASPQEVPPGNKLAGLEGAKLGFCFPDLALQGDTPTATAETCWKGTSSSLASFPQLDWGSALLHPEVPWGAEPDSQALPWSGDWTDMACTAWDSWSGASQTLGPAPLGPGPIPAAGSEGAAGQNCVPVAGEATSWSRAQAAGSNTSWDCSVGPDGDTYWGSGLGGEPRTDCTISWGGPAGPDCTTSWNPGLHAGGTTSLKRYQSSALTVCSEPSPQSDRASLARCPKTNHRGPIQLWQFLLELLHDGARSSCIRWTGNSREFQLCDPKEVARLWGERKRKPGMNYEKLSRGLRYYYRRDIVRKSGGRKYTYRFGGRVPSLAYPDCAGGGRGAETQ
# Procedure, shortened: as §1
# ELF3 = biological target: T5, ELF3 (Homo sapiens, UniProt P78545 1-371); conditions: protein: recombinant; tags: N-terminal GST; dsDNA, one strand shown
# T5 sequence: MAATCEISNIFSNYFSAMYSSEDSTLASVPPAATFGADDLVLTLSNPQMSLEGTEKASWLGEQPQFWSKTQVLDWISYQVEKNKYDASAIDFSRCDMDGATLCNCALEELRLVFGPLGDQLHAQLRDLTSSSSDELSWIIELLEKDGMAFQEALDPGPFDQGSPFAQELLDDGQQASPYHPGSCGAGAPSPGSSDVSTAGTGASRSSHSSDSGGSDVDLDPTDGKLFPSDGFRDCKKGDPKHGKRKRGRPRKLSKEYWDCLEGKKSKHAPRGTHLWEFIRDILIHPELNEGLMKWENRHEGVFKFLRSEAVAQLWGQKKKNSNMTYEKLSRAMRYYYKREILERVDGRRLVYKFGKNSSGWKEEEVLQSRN
# Procedure, shortened: as §1
# CRX = CRX (Homo sapiens, UniProt O43186 1-299); conditions: protein: recombinant; tags: N-terminal GST; dsDNA, one strand shown
# Procedure, shortened: as §1
# Chain of CRX (O43186 whole entry): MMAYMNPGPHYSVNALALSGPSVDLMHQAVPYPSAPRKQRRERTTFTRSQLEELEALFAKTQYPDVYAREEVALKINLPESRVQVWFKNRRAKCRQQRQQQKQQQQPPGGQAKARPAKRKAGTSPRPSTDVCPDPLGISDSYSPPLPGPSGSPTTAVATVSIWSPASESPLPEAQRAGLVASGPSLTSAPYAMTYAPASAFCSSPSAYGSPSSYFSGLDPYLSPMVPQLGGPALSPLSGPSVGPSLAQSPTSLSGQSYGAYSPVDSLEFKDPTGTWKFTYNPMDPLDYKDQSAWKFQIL
# Chain of ETV5 (P41161 whole entry): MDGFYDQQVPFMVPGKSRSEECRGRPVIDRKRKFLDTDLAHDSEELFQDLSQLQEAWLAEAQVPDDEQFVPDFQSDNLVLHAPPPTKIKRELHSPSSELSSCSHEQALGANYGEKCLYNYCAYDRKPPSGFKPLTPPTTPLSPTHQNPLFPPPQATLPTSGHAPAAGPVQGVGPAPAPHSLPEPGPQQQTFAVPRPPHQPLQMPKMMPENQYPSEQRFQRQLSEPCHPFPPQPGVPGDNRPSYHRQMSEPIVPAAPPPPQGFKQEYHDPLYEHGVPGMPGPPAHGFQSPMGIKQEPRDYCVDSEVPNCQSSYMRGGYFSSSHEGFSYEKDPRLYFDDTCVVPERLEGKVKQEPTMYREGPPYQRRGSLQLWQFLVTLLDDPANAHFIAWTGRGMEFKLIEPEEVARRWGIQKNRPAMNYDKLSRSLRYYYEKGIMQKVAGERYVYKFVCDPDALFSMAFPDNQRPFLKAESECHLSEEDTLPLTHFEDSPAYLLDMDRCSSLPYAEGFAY
# Chain of ELF4 (Q99607 whole entry): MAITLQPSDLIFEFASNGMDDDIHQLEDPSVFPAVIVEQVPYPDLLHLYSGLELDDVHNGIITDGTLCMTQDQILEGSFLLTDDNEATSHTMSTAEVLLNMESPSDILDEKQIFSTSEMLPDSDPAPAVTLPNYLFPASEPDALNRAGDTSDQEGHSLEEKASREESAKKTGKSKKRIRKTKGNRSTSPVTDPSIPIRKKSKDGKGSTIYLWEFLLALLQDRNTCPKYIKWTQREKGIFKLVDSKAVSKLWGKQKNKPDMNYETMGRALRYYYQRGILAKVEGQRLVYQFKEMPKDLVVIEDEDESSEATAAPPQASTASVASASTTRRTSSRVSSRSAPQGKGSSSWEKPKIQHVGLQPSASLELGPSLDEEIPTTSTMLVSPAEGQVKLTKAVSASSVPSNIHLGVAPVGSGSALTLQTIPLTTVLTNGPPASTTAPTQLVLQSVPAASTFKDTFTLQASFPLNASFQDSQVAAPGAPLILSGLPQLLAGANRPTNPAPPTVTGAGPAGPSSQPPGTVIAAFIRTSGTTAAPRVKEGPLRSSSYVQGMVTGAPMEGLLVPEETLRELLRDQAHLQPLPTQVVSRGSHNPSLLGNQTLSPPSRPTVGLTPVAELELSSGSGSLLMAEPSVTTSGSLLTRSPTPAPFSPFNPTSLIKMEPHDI
# Chain of HSF1 (Q00613 whole entry): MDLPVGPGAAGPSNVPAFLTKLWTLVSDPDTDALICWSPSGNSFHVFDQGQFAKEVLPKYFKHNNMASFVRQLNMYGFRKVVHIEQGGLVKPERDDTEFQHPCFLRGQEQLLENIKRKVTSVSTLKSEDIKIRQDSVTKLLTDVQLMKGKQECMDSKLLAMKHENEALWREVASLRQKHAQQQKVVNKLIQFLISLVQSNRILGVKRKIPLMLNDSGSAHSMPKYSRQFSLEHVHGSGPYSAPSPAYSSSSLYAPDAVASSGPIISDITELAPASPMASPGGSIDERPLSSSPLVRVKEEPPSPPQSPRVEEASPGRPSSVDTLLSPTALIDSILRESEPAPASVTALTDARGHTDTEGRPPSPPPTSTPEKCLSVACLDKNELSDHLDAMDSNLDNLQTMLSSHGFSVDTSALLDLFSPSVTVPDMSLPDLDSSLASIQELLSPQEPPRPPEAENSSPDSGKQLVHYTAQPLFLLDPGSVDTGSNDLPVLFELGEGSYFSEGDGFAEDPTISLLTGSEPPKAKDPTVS
sequence,measurement,setting,value
TGAACT,binding signal,FEV,"1.28 fold enrichment (6-mer frequency, TF over GST control)"
same,binding signal,ETV5,"1.19 fold enrichment (6-mer frequency, TF over GST control)"
same,binding signal,HSF1,"1.19 fold enrichment (6-mer frequency, TF over GST control)"
same,binding signal,SPIC,"1.34 fold enrichment (6-mer frequency, TF over GST control)"
same,binding signal,ELF4,"1.23 fold enrichment (6-mer frequency, TF over GST control)"
same,binding signal,ELK4,"1.22 fold enrichment (6-mer frequency, TF over GST control)"
same,binding signal,ETV2,"1.2 fold enrichment (6-mer frequency, TF over GST control)"
same,binding signal,ELF3,"1.11 fold enrichment (6-mer frequency, TF over GST control)"
same,binding signal,CRX,"1.12 fold enrichment (6-mer frequency, TF over GST control)"
